Source: PubChem BioAssay
In the library only some 11% were active in any assay of this set; here they are far more common.
IMPase inh – cell-permeable inhibitors of inositol monophosphatase (IMPase); inhibition (IP1 accumulation), % at 46.1 µM; 120,000 tested, under 10 active; CHO-M1 cells, IP1 accumulation, HTRF TR-FRET ratio; active means well fitted curve in the direction sought with a large enough effect in the signal ratio, not every such curve was filed as active; inconclusive means small, poorly fitted or top-dose-only effect, or a change in a side signal; inactive means no such curve, though single readings can be large or run the other way; the % refers to the signal ratio;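 further: cells stimulated with carbachol in lithium chloride buffer; plate controls were DMSO basal wells for no effect and reference inhibitor wells for full effect; higher means more IMPase inhibition seen as more IP1 and lower FRET ratio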
Target sequence (P97697 whole entry, looked up): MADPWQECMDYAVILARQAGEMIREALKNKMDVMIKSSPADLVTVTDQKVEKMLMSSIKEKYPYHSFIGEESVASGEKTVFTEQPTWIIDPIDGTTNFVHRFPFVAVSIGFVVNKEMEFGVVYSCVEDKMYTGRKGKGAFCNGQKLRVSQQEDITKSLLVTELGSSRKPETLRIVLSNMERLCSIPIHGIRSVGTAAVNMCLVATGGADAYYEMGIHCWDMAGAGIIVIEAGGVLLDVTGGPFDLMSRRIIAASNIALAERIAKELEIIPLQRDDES
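The IP-One HTRF competitive assay in carbachol-stimulated CHO-M1 cells quantifies cellular IP1. Compounds spanned up to 46 uM final, and activity is expressed as AC50 from concentration-response fits of the ratio and donor data.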
IMPase Li cell – IMPase inhibition in cells with lithium potentiation; CHO-M1 cells, IP1 TR-FRET (IP-One), carbachol + lithium; Potency, µM (highest dose often 59.4 µM), for inactives: at the top dose activity, negative = IMPase inhibition, most hits filed as inhibitors; hit rate 0.35% among 210,000; AID 1457; active means well fitted curve in the direction sought with a large enough effect; inconclusive means small, poorly fitted or top-dose-only effect, or another doubt; inactive means no such curve, though single readings can be large; an effect the other way counts as inactive or inconclusive;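 further: IP1 builds up when IMPase is blocked and the TR-FRET signal falls; potency means the concentration at half of the fitted maximal effect; plate controls were basal vehicle for no effect and high inhibitor control for full effect; nearly all actives have a fitted effect of over 50% in size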
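CHO cells stably expressing M1 receptor (2000/well) were cultured 16–30 h, then exposed to compounds with a small lithium addition for 30 min at 37C. IP1 was measured by TR-FRET competition; AC50 from Hill fits.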
PNC assembly inh – inhibitors of perinucleolar compartment assembly; PC3M PTB-GFP, PNC prevalence imaging, 16 h; hits give low values; activity change (PNC), negative = inhibition, % at 10 µM; hit rate 3.1% among 140,000; AID 2417;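 active means readout at or below -70, meaning at least 70% loss of cells showing the perinucleolar compartment, a nuclear body marking cancer cells; inconclusive means readout between -30 and a set limit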;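 further: plate controls were DMSO wells for no effect and camptothecin positive control wells for full effect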
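PC3M cells stably expressing PTB-GFP, 750–1000 cells/well, treated 16 h at 37 °C with compound (23 nl of library stock), in duplicate. After paraformaldehyde fixation and Hoechst stain, imaged at 20x; PNC prevalence scored by image analysis.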
NPSR antag – antagonists of human neuropeptide S receptor cAMP signaling | Q6W5P4 | CHO-NPSR cells, cAMP TR-FRET, antagonist mode | Potency, µM (series often up to 38.3 µM), inactives show at the top dose activity change, negative = inhibition, hits mostly inhibitors | hit rate 1% among 220,000; active means well fitted curve in the direction sought with a large enough effect; inconclusive means small, poorly fitted or top-dose-only effect, or another doubt; inactive means no such curve, though single readings can be large; an effect the other way counts as inactive or inconclusive; further: potency means the concentration at half of the fitted maximal effect; nearly all actives have a fitted effect of over 50% in size
ALDH1A1 inh – blocks purified human ALDH1A1 activity. hit rate 7.3% among 220,000. Purified ALDH1A1, NADH fluorescence, propionaldehyde substrate. Potency, µM (titrated, usually from 75.3 µM), for the others: at the top dose activity, negative = inhibition, usual class: inhibitors;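 further: potency means the concentration at half of the fitted maximal effect; plate controls were no enzyme wells and a reference inhibitor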
HPGD block – HPGD (human) dehydrogenase inhibition | Potency, µM, inactives show at the top dose activity change, negative = inhibition, usual class: inhibitors | hit rate 4.3% among 150,000 | purified HPGD, NADH fluorescence kinetic, PGE2 substrate | P15428 | AID 894; further: potency means the concentration at half of the fitted maximal effect
Target sequence (P15428 whole entry, looked up): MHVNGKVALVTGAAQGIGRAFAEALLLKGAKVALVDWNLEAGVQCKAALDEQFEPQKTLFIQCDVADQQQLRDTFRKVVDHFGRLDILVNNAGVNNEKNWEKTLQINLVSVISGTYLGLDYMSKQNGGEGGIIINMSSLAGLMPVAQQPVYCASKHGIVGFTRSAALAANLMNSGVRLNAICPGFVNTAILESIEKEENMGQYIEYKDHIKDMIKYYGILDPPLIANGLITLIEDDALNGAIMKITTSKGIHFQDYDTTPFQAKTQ
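20 nM HPGD preincubated 15 min at room temperature with compound in 50 mM Tris-HCl pH 8, 0.01% Tween 20. Started with 1 mM NAD+ and 30 uM prostaglandin E2; NADH fluorescence (360/450 nm) read 5 times over 30-s intervals, last minus first.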
The depositor's hits bear a star; ? = inconclusive; / = no result shown; [ ] = dose if it differs, or a comment. Unless noted, the call rests on the fitted dose curve; in most records, active means well fitted inhibition curve with a large enough effect (not every such curve was filed as active); inconclusive means small, poorly fitted or top-dose-only effect, or another doubt; inactive means no such curve, though single readings can be large or run the other way. Unless noted, on the % scale 0 is the no-effect control and ±100 the full control effect.

SMILES	IMPase inh	IMPase Li cell	PNC assembly inh	NPSR antag	ALDH1A1 inh	HPGD block
Cc1ccc(Cn2nnc3c(=O)[nH]c(C4CCN(S(=O)(=O)c5cc(C)ccc5C)CC4)nc32)cc1	1	0%[38.3 µM]	44	?	-6%	22µM*
COC(=O)c1ccc(C(NC(=O)c2ccco2)[C@]2(C)C[C@H]2C2CCCCC2)cc1 (some centres not stated)	/	2%	/	/	3.5µM*	-11%
COc1ccc(CN=C2NN=C(c3ccccc3)CS2)cc1	/	10%	/	-5%	4.5µM*	/
O=C(CC(=O)c1cc(Cl)ccc1O)c1ccccc1	1	12%[38.3 µM]	?	?	11%	25µM*
COc1ccc(Cl)cc1NC(=O)CN(C(=O)c1ccco1)C1CCCCC1	22	31%[38.3 µM]	34	-26%[46.1 µM]	0.04µM*	-16%
COC(=O)c1ccc(C(NC(=O)OCc2ccccc2)/C(C)=C/[C@@H](C)C(=O)NCc2cccnc2)cc1 (some centres not stated)	/	2%	/	/	-5%	-4%
COC(=O)/C=C/c1ccc2c(c1)OCO2	/	-1%	/	-5%	?	/
Nc1ccccc1-c1n[nH]c(=S)s1	/	13µM*	/	?	?	/
O=C(CCSc1ccccc1)N1CCN(c2ccccc2)CC1	/	1%	/	-14%	3%	/
COc1ccccc1N1CCN(C(=O)c2ccc(Cl)c(S(=O)(=O)NCc3ccco3)c2)CC1	10	10%[38.3 µM]	?	-8%[46.1 µM]	-15%	0%
Cc1cc(-n2c(C)cc(C(=O)CN3C(=O)NC4(CCCCC4)C3=O)c2C)no1	0	9%	?	-7%[46.1 µM]	-6%	-11%
COCCNC(=O)c1ccc2c(=O)n(Cc3ccco3)c(SCC(=O)NC3CCCC3)nc2c1	5	30%[38.3 µM]	64	-9%[46.1 µM]	7.9µM*	-23%
C#CC(=O)N(c1ccc(OC)cc1OC)C(C(=O)NC1CCCC1)c1cccs1 (configuration not stated)	/	18%	/	?	2%	/
Cc1ccc(NC(=O)c2cc(-c3ccccc3)nn2-c2ccccc2)cc1	/	20%	-21	-36%	?	-25%
CCOC(=O)N1CCN(C(=O)COc2cccc3c2CCN(Cc2cccc(C)c2)C3=O)CC1	3	19%	-10	7%	3%	-9%
CCn1c([N+](=O)[O-])nc2c1c(=O)[nH]c(=O)n2C	/	21%	/	-40%	16µM*	/
Cc1cc(C)cc(C(=O)OCC(=O)NCc2cccs2)c1	/	0%	30	5%	11%	-20%
COc1cccc(C2C(C(=O)Nc3ccccc3)=C(C)Nc3nc(-c4ccccc4)nn32)c1 (configuration not stated)	15	/	/	/	/	/
CCC/C=C(\CCC)C(NS(=O)(=O)CC12CCC(CC1=O)C2(C)C)c1ccc(C(=O)OC)cc1 (configuration not stated)	/	12%	/	/	10µM*	22µM*
CC(C)=CC(=O)OCC(=O)Nc1cc([N+](=O)[O-])ccc1F	-2	6%	1	4%[46.1 µM]	8%	-4%
COc1ccc(CNC(=O)Cn2cc([N+](=O)[O-])nc2C)cc1	4	-6%[38.3 µM]	-86*	-9%[46.1 µM]	14%	-5%
Cc1nc(-c2ccc(C(=O)N3CCOCC3)cc2)cs1	-5	-3%[38.3 µM]	?	5%[46.1 µM]	10%	8.9µM*
Cc1ccc(Cn2c(SCC(C)C)nc3c2c(=O)[nH]c(=O)n3C)cc1	3	-3%[38.3 µM]	?	2%[46.1 µM]	28µM*	20µM*
O=c1cnc2cncnc2n1Cc1ccccc1Cl	/	10%	/	/	3.5µM*	/
CSc1cccc(NC(=O)/C=C/c2ccccc2)c1	7	-2%[38.3 µM]	61	-16%[46.1 µM]	-3%	-10%
SMILES	IMPase inh	IMPase Li cell	PNC assembly inh	NPSR antag	ALDH1A1 inh	HPGD block
Cc1nn2c(N)c(C#N)cnc2c1-c1ccc(Cl)cc1	-22	11µM*	1	7.9µM*	?	?
COCCCNC(=O)CCCn1c(=O)[nH]c2ccccc2c1=O	-4	5%[38.3 µM]	?	6%[46.1 µM]	-7%	-17%
CC(C)(C)C1CCC(=NNS(=O)(=O)c2ccc(Br)cc2)CC1 (configuration not stated)	8	-3%	-20	-8%[46.1 µM]	1.4µM*	-5%
CCCc1nc(SCC(=O)N2CCc3ccccc32)c2c(C)c(C)sc2n1	11	2%[38.3 µM]	?	-10%[46.1 µM]	6%	-5%
O=C(CCCCCN1C(=O)c2ccccc2C1=O)Nc1ccc2c(c1)OCCO2	-1	15%[38.3 µM]	37	-9%[46.1 µM]	28µM*	-12%
Cc1csc2ncc(C(=O)NCc3ccco3)c(=O)n12	1	-2%	-100*	1%[46.1 µM]	?	?
Cc1ccc(NC(=O)N2CCCCC2)cc1NC(=O)N1CCCCC1	/	/	/	-28%	15%	/
CSc1ccccc1NC(=O)CN(C)CC(=O)NCc1ccccc1	/	3%	/	5%	0.2µM*	/
COCCCNC(=O)NC(=O)c1ccccc1	/	3%	-18	5%	-7%	1%
CCS(=O)(=O)N1Cc2ccccc2CC1C(=O)Nc1nnc(SCc2c(Cl)cccc2Cl)s1 (configuration not stated)	/	11%	?	-17%	-1%	?
Fc1ccc(-c2n[nH]c(=S)c3ccccc23)cc1	/	-9%	/	-3%	4µM*	/
CCOC(=O)c1c(-c2ccc(C)c(C)c2)csc1NC(=O)C1CC=CCC1C(=O)O (configuration not stated)	-3	16%[38.3 µM]	34	10µM*	-4%	-24%
CC(C)(CCl)C(=O)Nc1ccc(C(F)(F)F)cc1	/	-2%	/	20%	10%	/
NC(=S)Cc1nc(-c2ccc(Cl)cc2)cs1	/	15%	/	3%	2µM*	/
Cc1ccc(S(=O)(=O)N2CCC(C(=O)OC(C)C(=O)NCc3ccc4c(c3)OCO4)CC2)cc1 (configuration not stated)	-4	-9%[38.3 µM]	-25	-16%[46.1 µM]	0%	18µM*
CCOC(=O)NC(=O)/C(C#N)=N\Nc1cccc(OC)c1	/	-5%	/	-9%	4%	/
COc1ccc2c(c1)CCC1C2=NN(/C(C)=C/C(C)=O)C1c1cccc(F)c1 (configuration not stated)	/	8%	/	20%	28µM*	/
Cc1ccc(NC(=O)CN(C)C(=O)COc2cccc3cccnc23)cc1	/	-7%	43	7%	0%	-3%
Cc1ccccc1NC(=O)CSCC(=O)Nc1ccccc1C	-13	11%[38.3 µM]	-28	-2%[46.1 µM]	-1%	18µM*
CCC(=O)Nc1cc2nn(-c3ccc(OC)cc3)nc2cc1C	2	11µM*	?	-17%[46.1 µM]	?	?
O=C(NNc1c(Cl)cc(Cl)cc1Cl)C1CCC1	/	-1%	32	2%	16%	32µM*
CCOc1cc(C(=O)N(C)Cc2cc3ccccc3[nH]c2=O)cc(OCC)c1OCC	13	7%	12	-4%[46.1 µM]	9%	0%
O=C(COC(=O)/C=C/c1cccc(Cl)c1)NCCC1=CCCCC1	3	-8%	?	25%	13%	1%
